ChEMBL document CHEMBL3988442, “University of Dundee, Small-Polar-MMV Screening Library” (2021)
The whole screen tested about 48,000 compounds, of which about 13,000 (27%) showed an effect of 50% or more. Some of the results follow.

tested on: Wolbachia pipientis; assay: Anti-Wolbachia Cell-Based Screen; format: functional; parameters: scale not given: in the data most compounds retested in dose-response had high values; conditions: 5 µM

Structure (SMILES)	Percent Effect [%]
CC(C)N1CC[C@H](c2nnc(Cc3c[nH]c4ccccc34)o2)C1	-6.101
O=C(CCc1ccc2c(c1)OCO2)N1CCCC(n2cccn2)C1 (stereo not drawn)	-13.74
Brc1csc(CNCc2nnc3n2CCC3)c1	-6.201
O=C1CC[C@H]2CN(c3ncc(F)cn3)CC[C@H]2N1CCc1c[nH]cn1	-5.494
CC(C)CC(NC(=O)CN(C)c1cnccn1)c1cccs1 (stereo not drawn)	9.121
CNC(=O)C1(CCCc2ccccn2)CCN1Cc1coc(C)n1 (stereo not drawn)	87.23
CCS(=O)(=O)NC(C(=O)NC)c1ccc(F)c(F)c1 (stereo not drawn)	-1.609
N#Cc1cccnc1N1CCCN(C(=O)CCn2cccn2)CC1	107
CC1(C)COCCN1C(=O)CCc1nc(-c2ccccn2)no1	-0.8567
CC(C)c1nn(C)c(Cl)c1CNCc1ccc2c(c1)OCCO2.Cl	-6.63
CCCS(=O)(=O)N1Cc2c(ncn2Cc2ccccc2)C[C@H]1C(=O)OC	-4.606
COc1cccc(C(C(=O)O)N(C)Cc2ccc(C)o2)c1 (stereo not drawn)	105.1
Cc1nc(CN2CCCC(N(C)Cc3cscn3)C2)no1 (stereo not drawn)	2.968
Cc1cc(C(=O)N2CCN(C(=O)CC(C)C)[C@@H]3CS(=O)(=O)C[C@@H]32)no1	-7.208
O=c1[nH]c(-c2ccccn2)nc2c1CCN(Cc1cccc(O)c1)C2	110.8
O=C(O)C(F)(F)F.O=C([C@H]1COC[C@H]2CN(CC3CCCC3)C[C@H]21)N1CCOCC1	-19.66
O=C1[C@H]2CN(S(=O)(=O)C3CC3)C[C@H]2CN1CC1CC1	100.8
COC(=O)N1CCc2ccccc2C1C(=O)NCc1ccccn1 (stereo not drawn)	-3.953
CN(C)Cc1cccc(-c2cccnc2C(=O)NCc2ccccn2)c1	107.8
Cc1cccc(C(=O)NCc2ccc(S(N)(=O)=O)cc2)n1	-0.8879
O=C(NCc1ccco1)c1ccc(N2CCOCC2)cc1	-7.738
Cc1nc(C)c(C(=O)N2CCCC2c2nnc3n2CCCCC3)s1 (stereo not drawn)	13.74
Cc1ccnc2c1NC(=O)CN2C(=O)CCc1ccccc1	5.988
O=C(Cc1ccc(F)cc1Cl)N1CC[C@H](CO)[C@@H](O)C1	3.077
CCN1CCC(NC(=O)CN2CCc3c(ncn3C3CC3)C2)CC1	104
O=C(O)C(F)(F)F.O=C(O)C(F)(F)F.O=C1CCC2(CCCN(Cc3nccs3)C2)N1CC1CC1 (stereo not drawn)	-83.2

Structure (SMILES)	Percent Effect [%]
CCN(CC1CCOC1)C(=O)c1ccc(N2CCOCC2)c(F)c1 (stereo not drawn)	110.6
CNC(=O)C1CCCCN1C(=O)c1csc(-c2ccc(C)o2)n1 (stereo not drawn)	-2.315
OCC1(Cc2ccc(Cl)cc2)CCN(Cc2ccccc2O)CC1	-3.576
CN(Cc1ncnn1C)C(=O)CCCn1ccc2cc(Cl)ccc21	8.375
CN(Cc1ccco1)C(=O)CN1C(=O)c2cc(Cl)c(Cl)cc2C1=O	81.66
CCS(=O)(=O)c1ccccc1N1CCC(NC(=O)c2ccc[nH]2)CC1	7.844
CN(C)C(=O)N1CC2(CCOCC2)c2cc(NS(=O)(=O)C3CC3)ccc21	-3.56
CCCc1cc(C(=O)NC2CCCCNC2=O)[nH]n1 (stereo not drawn)	-7.069
Cc1nc(CN(C)Cc2nc(-c3ccccc3)no2)co1	-6.169
O=C1N[C@@H]2CCN(C(=O)C3CC3)[C@@H]2C(=O)N1c1ccc(F)cc1	-5.922
Cc1cccc(C(C(=O)NCCc2nc(C)cc(=O)[nH]2)N(C)C)c1 (stereo not drawn)	7.079
COC(=O)c1ccc(Cl)c(NS(=O)(=O)c2cnn(C)c2)c1	-1.605
CC(CC(=O)N1CCN(c2cnccn2)CC1)c1ccc(F)cc1 (stereo not drawn)	3.505
CN(C)Cc1ccnc(C2CCCN2Cc2ccc(F)cn2)n1 (stereo not drawn)	110.9
COCC1CC2(CCN(C(=O)c3ccco3)CC2)CN1C(C)C.O=C(O)C(F)(F)F (stereo not drawn)	111.9
Cc1nc(C)n(C2CCCN(C(=O)COc3ccccc3)C2)n1 (stereo not drawn)	133.2
O=C(O)c1nnn(Cc2cccc(C(F)(F)F)c2)c1-c1cccnc1	14.53
Cc1ncc(S(=O)(=O)Nc2ccnn2C(C)C)[nH]1	-21.74
CC(C)CCN1CC2(CCN(C(=O)C3(C)CC3)CC2)OC1=O	1.386
CS(=O)(=O)NCCCNC(=O)c1cccnc1O	-1.609
CCc1noc(CNCC2CCCN2c2cccnn2)n1 (stereo not drawn)	129.4
CN(C)Cc1cnc(C2CCN(C(=O)c3cccc(F)c3)C2)[nH]1 (stereo not drawn)	98.09
Cn1cnnc1C1CCCN(C(=O)c2n[nH]c3ccccc23)C1 (stereo not drawn)	7.957
CC1CN(C)CCN1C(=O)c1ccn(-c2cccc(F)c2)n1 (stereo not drawn)	102.3
CN(c1cccc2ccccc12)S(=O)(=O)c1cc(C(=O)O)cs1	-12.64
Cc1cc(C)c2cc(CNCc3ccc(C)o3)c3nn(C)c(=O)n3c2c1	122.6

Structure (SMILES)	Percent Effect [%]
CN(Cc1cccnc1)C1CC2(CCN(C(=O)c3cnccn3)CC2)C1	-5.762
CSc1ccccc1NC(=O)CCN1CCC(C(=O)N(C)C)CC1	8.025
CCN(CC)C1CCN(C(=O)c2cc3cc(C)cc(C)c3nc2C)CC1.Cl	152.2
CCN(CC(=O)NC)S(=O)(=O)c1cnc2c(c1)c(C)nn2C	-1.026
COc1ccc(CNC[C@H]2COCc3nc4cc(F)ccc4n32)cc1	-1.545
CN1CCN(C(=O)C2(NC(N)=O)CCCCC2)Cc2ccccc21	-12.44
Cc1cnc(CN2CCCC(c3cc(C(N)=O)[nH]n3)C2)cn1 (stereo not drawn)	0.6166
Cc1ccc(C(=O)N2CCCC(Cn3cc(C(C)(C)N)nn3)C2)s1 (stereo not drawn)	-58.84
CC(=O)Nc1ccc(CCC2(NC(=O)C3CC3)CCCCC2)cn1	53.79
COc1ccc(S(=O)(=O)Nc2cccnc2-n2cncn2)c(C)c1	-3.562
Cc1ccc(NCc2ccc(C#N)cc2)c(CN(C)C)c1	-4.346
CCn1ccnc1CN1CCCN(C(=O)Cn2nc(C)cc2C)CC1	-3.678
O=C(Nc1ccc(-c2ccccc2)cc1)N1C[C@@H]2CNC[C@]2(C(=O)O)C1	6.586
Cc1cnc(-c2nc(-c3cccc(CN4CCOCC4)c3)no2)cn1	4.673
Cc1[nH]nc(CCC(=O)NCC2COc3ccccc3C2)c1C (stereo not drawn)	-76.22
Cc1ccc(O)c(CNC2CCc3nc(C)nn3C2)n1 (stereo not drawn)	92.84
CC(C)N1CCC(Nc2ccn(C)n2)C1=O (stereo not drawn)	-18.51
O=C(c1coc(COc2ccccc2F)n1)N1CCCO1	104.9
O=C(NCCCN1CCOCC1)c1cc(-c2ccco2)[nH]n1	0.6677
CC(O)CN(Cc1cccc(C(N)=O)c1)c1ccccc1 (stereo not drawn)	-3.401
CN(C)C(CNS(=O)(=O)c1ccc(F)cc1F)c1cccn1C (stereo not drawn)	-13.11
CCCS(=O)(=O)N1CCC2(CN(c3ccsc3)C(=O)CN2C)C1.O=C(O)C(F)(F)F (stereo not drawn)	2.599
O=C(C1CCC2(CCN(c3nncs3)CC2)C1)N1CCCC1 (stereo not drawn)	-10.32
COCCC1(C(=O)O)CCCN(CC(=O)NCCc2ccccc2)C1 (stereo not drawn)	-1.604
CCOCC(=O)N1CCC[C@]2(C[C@@H](OCc3ccncc3)CO2)C1	2.897
Cc1ccn(CCC(=O)NCc2ccc(C)o2)n1	96.24

Structure (SMILES)	Percent Effect [%]
CN(C)CCN1CC2(CCCN(c3ccc(Cl)cn3)C2)CCC1=O (stereo not drawn)	-8.264
CCn1cnnc1C1CCN(C(=O)c2c(C)oc(C)c2C)CC1	107.2
Cc1nnc(CN2CCCC2c2cccc(Br)c2)o1 (stereo not drawn)	20.93
CN1CCC(c2n[nH]c(=O)n2CC2CCCCC2)CC1	16.1
CCc1nc(Cn2nc(COC)oc2=O)cs1	8.463
CCNC(=O)CCc1c(C)nc2cc(O)nn2c1C	5.527
CCC(C)(C)NC(=O)CN(Cc1cccc(O)c1)C1CCC(O)CC1 (stereo not drawn)	-0.7077
CN(Cc1ccncn1)C(=O)C1(Oc2ccc(Cl)cc2)CCNCC1	-1.2
CC(C)=CCCC(C)CN1CCC(n2cc(CO)nn2)CC1 (stereo not drawn)	-18.32
O=C1CCCN1CCN1CCCCC1Cn1cncn1 (stereo not drawn)	1.495
COCCN(C/C=C/c1ccccc1)Cc1nccs1	-13.78
CS(=O)(=O)N1CC2(CCCN2Cc2ccc(Cl)cc2)Cc2ccccc21 (stereo not drawn)	113.6
CCc1nc(C)c([C@H]2CN(C)C[C@@H]2C(=O)NCc2ccccc2OC)[nH]1	-8.879
COc1ccccc1OCc1cc(C(=O)N2[C@H](C)CC[C@@H]2C)n[nH]1	-29.7
O=C(c1cncc(N2CCC3(CCCNC3)C2)n1)N1CCCC1 (stereo not drawn)	43.3
O=C(c1coc2ccccc12)N1CCS(=O)(=O)CC1	0.973
Cc1nc(CCNc2ccc(-c3nc(C)c(C)c(=O)[nH]3)cn2)cs1	1.722
CC(=O)NCCNC(=O)c1sccc1Br	4.913
NS(=O)(=O)N1CCC(CSc2ccccc2)C1 (stereo not drawn)	-8.118
O=C(CCC1CCCCC1)NCc1nnc2ccccn12	-0.7171
Cc1ccc(-c2[nH]c3ccccc3c2C(=O)O)c(C)c1	112.6
CCN(Cc1ccccc1)C(=O)CCN1CC(O)C1	89.96
COC[C@@]12CC[C@@H](N3CCOCC3)C[C@H]1CCN(c1ncccc1Cl)C2	19.13
CCOC(=O)CN1CCC(C(=O)c2cc(F)ccc2F)CC1	-15.3
COc1ccc2c(C)c(C(=O)N3CCC(NC(C)=O)C3)oc2c1 (stereo not drawn)	4.828
